Among the data in PubChem BioAssay (NCATS) are Potency, outcome and max response values, retold here.

Values without a mark were called inactive. Records with an inconclusive call do not appear. Activity calls are given as the source filed them. Calls follow the shape of the dose curve; as a rule, active = well fitted curve in the direction sought with a large enough effect; inconclusive = small, poorly fitted or top-dose-only effect, or another doubt; inactive = no such curve, though single readings can be large; an effect the other way counts as inactive or inconclusive.

The nature of test [1]: Quantitative High-Throughput drug screen in 47 multiple myeloma cell lines against the NCATS MIPE library collection: KMS11_JCRBsus cell viability assay (AID 1919873). Also: nearly all actives have a fitted effect of over 50% in size. Also: potency is read from the fitted curve at half-maximal effect. Put shortly: (§1)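 ATP-based CellTiter-Glo luminescence after 48 h drug exposure (37 °C, 5% CO2) of 500 myeloma cells per well. DMSO-only wells set 100% viability, media-only wells 0%; MIPE 4.0 library added by pin tool.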

Test [2] in a line: Quantitative High-Throughput drug screen in 47 multiple myeloma cell lines against the NCATS MIPE library collection: KMS28BM_JCRB cell viability assay (AID 1919874). Also: nearly all actives have a fitted effect of over 35% in size. Also: potency is read from the fitted curve at half-maximal effect. The gist of the method: as §1
The nature of test [3]: KB-3-1 P-gp reporter qHTS against the NCATS DSHEA and TCM libraries (AID 1919975). Also: 0% is about no effect. Put shortly: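 Parental KB-3-1 cells, 500 cells/well, in DMEM with 10% FBS, exposed 72 h at 37 C to compounds in concentration-response. Viability read by CellTiter-Glo luminescence after 30 min at room temperature.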
The nature of test [4]: qHTS Counterscreen for compound interference against the NCATS DSHEA and TCM libraries (AID 1919978).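 Also: compounds preincubated with 1 µM D-luciferin or buffer before detection reagent; % of control where 0% means no effect.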 The conditions noted are these: firefly luciferase detection reagent interference, luminescence. Put shortly:
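Firefly luciferase detection reagent was added after compounds (19.5 nM–39.8 uM final) had been incubated 15 min at room temperature with 1 uM D-luciferin or with 100 mM phosphate buffer alone. Luminescence was read after 30 min at room temperature.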
Background: In qHTS, concentration-response curves come from the screen itself.

The nature of test [5]: Dual reporter qHTS for agonist of Pregnane X Receptor (hPXR) against the NCATS DSHEA and TCM libraries: Fluorescence readout (AID 1920058). Also: 0% is about no effect. Put shortly: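 Viability readout (CellTiter-Fluor, 405/540 nm, 1 h) from agonist-mode PXR dual reporter in hPXR-Luc HepG2 cells. Substances ~24 h, 37 °C, 5% CO2; rifampicin reference, tetraoctyl ammonium bromide cytotoxic control.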
Test [6] deals with Cytochrome P450 3A4 (Homo sapiens) (UniProt P08684). Kind of test: qHTS for inhibitors of CYP3A4 against the NCATS DSHEA and TCM libraries (AID 1919971).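 Also: % is scaled to controls: 0 for no effect and ±100 for the full control effect; inhibition lowers luminescence from luciferin made by CYP3A4.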 Put shortly: (§2)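 Each CYP isoform and its pro-luciferin substrate, at isoform-specific final concentrations, were preincubated 15 min at RT with substances. NADPH regeneration solution (1x) started a 30-45 min reaction, and P450-Glo luminescence was read.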

In test [7] the target is Cytochrome P450 2D6 (Homo sapiens) (UniProt P10635). Kind of test: qHTS for inhibitors of CYP2D6 against the NCATS DSHEA and TCM libraries (AID 1919972). Also: % is scaled to controls: 0 for no effect and ±100 for the full control effect. The gist of the method: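 CYP2D6 enzyme with pro-luciferin substrate in manufacturer buffer (typically 100 mM KPO4), preincubated 15 min RT with substances (most at 19.5 nM upward); NADPH regeneration system (1x) started 30–45 min RT reaction; P450-Glo luminescence read after 30 min; quinidine as intraplate control.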

In test [8] the target is Cytochrome P450 2C9 (Homo sapiens) (UniProt P11712). Kind of test: qHTS for inhibitors of CYP2C9 against the NCATS DSHEA and TCM libraries (AID 1919973).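 Also: luminogenic pro-luciferin CYP2C9 substrate turned into luciferin with NADPH regeneration; series mostly up to about 34 µM; % is scaled to controls: 0 for no effect and ±100 for the full control effect.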 Put shortly: as §2
The target of test [9] is Cytochrome P450 2C19 (Homo sapiens) (UniProt P33261). Kind of test: qHTS for inhibitors of CYP2C19 against the NCATS DSHEA and TCM libraries (AID 1919974).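 Also: luminescence from luciferin released by CYP2C19 oxidation of a pro-luciferin substrate; % is scaled to controls: 0 for no effect and ±100 for the full control effect.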 The gist of the method: as §2
Test [10] addresses Cytochrome P450 1A2 (Homo sapiens) (UniProt P05177). Kind of test: qHTS for inhibitors of CYPIA2 against the NCATS DSHEA and TCM libraries (AID 1919976). Also: series mostly up to about 37 µM; % is scaled to controls: 0 for no effect and ±100 for the full control effect. The gist of the method:
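Reaction started with 1x NADPH regeneration solution and run 30-45 min, room temperature, protected from light, after compounds sat 15 min with CYP1A2 and pro-luciferin substrate. P450-Glo detection gave luminescence; furafylline served as control.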

Chain of Cytochrome P450 2D6 (Homo sapiens) (P10635 whole entry, looked up): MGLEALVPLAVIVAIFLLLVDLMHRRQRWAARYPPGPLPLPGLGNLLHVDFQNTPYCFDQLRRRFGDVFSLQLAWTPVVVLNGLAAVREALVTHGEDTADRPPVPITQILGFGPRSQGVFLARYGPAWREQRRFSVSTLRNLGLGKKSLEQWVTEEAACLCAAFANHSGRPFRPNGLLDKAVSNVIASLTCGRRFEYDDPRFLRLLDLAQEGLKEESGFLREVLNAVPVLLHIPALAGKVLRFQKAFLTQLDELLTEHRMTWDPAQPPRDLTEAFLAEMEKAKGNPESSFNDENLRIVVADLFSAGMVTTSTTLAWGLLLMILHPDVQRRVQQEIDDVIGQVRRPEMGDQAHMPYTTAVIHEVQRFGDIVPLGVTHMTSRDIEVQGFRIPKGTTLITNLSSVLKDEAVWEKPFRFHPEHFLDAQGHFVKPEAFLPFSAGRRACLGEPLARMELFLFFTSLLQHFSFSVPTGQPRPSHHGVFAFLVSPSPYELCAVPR
Chain of Cytochrome P450 2C9 (Homo sapiens) (P11712 whole entry, looked up): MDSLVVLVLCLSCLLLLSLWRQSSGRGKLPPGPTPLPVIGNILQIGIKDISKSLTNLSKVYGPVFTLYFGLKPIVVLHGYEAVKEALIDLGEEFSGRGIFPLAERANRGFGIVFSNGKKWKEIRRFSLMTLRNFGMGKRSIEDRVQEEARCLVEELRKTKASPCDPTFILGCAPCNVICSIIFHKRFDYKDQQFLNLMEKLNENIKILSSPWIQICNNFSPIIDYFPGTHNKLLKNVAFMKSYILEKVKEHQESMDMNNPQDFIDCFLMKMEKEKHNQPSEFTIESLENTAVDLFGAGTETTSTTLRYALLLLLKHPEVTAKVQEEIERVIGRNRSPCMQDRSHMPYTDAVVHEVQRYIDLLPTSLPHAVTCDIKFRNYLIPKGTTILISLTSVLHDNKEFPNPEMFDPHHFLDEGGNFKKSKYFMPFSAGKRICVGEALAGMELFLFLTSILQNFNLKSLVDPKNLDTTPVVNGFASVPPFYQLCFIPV
Chain of Cytochrome P450 1A2 (Homo sapiens) (P05177 whole entry, looked up): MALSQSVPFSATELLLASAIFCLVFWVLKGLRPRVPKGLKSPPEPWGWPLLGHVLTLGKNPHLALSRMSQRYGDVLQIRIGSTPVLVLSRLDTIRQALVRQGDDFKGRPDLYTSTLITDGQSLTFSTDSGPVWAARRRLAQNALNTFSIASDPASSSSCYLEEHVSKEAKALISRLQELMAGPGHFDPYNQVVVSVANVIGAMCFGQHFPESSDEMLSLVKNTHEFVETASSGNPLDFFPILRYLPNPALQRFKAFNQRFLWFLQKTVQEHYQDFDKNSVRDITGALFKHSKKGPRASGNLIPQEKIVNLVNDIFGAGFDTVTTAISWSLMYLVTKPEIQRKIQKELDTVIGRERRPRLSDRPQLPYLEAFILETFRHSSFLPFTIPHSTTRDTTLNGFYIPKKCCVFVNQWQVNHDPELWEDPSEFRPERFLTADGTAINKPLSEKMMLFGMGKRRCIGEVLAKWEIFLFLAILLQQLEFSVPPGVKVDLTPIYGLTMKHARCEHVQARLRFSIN
Chain of Cytochrome P450 3A4 (Homo sapiens) (P08684 whole entry, looked up, canonical isoform): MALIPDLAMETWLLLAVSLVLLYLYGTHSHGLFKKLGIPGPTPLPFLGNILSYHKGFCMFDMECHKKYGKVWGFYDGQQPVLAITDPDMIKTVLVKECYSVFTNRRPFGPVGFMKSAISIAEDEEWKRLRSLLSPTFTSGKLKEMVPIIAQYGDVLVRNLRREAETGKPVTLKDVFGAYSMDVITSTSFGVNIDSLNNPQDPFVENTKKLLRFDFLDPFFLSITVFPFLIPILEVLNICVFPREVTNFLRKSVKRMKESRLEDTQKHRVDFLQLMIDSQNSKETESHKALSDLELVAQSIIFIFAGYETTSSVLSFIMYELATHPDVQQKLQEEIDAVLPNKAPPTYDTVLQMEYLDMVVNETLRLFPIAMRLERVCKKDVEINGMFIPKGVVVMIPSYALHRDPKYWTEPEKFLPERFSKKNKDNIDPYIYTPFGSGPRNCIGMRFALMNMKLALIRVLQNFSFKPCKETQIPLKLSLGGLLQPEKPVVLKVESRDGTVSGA
Chain of Cytochrome P450 2C19 (Homo sapiens) (P33261 whole entry, looked up): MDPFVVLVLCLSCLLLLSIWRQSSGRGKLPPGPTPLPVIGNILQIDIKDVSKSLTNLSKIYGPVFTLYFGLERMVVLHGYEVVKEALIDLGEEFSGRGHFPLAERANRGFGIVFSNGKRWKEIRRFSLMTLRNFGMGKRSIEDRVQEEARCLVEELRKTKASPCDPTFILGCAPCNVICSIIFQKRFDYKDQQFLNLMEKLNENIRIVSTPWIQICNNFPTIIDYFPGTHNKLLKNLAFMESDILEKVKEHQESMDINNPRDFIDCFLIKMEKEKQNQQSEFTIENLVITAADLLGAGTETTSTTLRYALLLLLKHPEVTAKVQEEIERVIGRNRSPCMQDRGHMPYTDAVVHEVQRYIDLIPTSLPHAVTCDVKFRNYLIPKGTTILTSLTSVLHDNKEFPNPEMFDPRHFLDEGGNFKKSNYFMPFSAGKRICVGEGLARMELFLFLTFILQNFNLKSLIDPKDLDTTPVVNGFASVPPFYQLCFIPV

Turning to `N[C@@H](Cc1c[nH]c2ccc(O)cc12)C(=O)O`, the Potency entry in test [1] and in test [2] was “inactive” in each case.

For the compound `CC(CCc1ccc(O)cc1)NCCc1ccc(O)c(O)c1` (centres undefined), the Potency in [1] and in test [2] was 26.4 µM (active) throughout.

`Nc1nnc(-c2cccc(Cl)c2Cl)c(N)n1`: the Potency result in test [1] and in test [2] was “inactive” throughout.

Turning to `CN1C2CCC1CC(OC(=O)C(CO)c1ccccc1)C2` (centres undefined), the Potency result in [1] and in test [2] was “inactive” in each case.

With `COc1nc(C)nc(Cl)c1NC1=NCCN1`, the Potency result in test [1] and in test [2] was “inactive” throughout.

With `CN(C)C(=N)N=C(N)N`, the Potency entry in [1] and in test [2] was “inactive” each time.

Regarding `Cc1cn([C@H]2C[C@H](N=[N+]=[N-])[C@@H](CO)O2)c(=O)[nH]c1=O`, the Potency entry in test [1] and in test [2] was “inactive” throughout.

As for `Nc1nc2c(ncn2COC(CO)CO)c(=O)[nH]1`, the Potency was 18.7 µM (active) in [1] and 29.6 µM (active) in test [2].

With `CC(C)(C)C(=O)Oc1ccc(S(=O)(=O)Nc2ccccc2C(=O)NCC(=O)O)cc1`, the Potency result in test [1] and in [2] was “inactive” each time.

Take `CC(C)NCC(O)c1ccc(O)c(O)c1` (centres undefined): the Potency in test [1] was 16.6 µM (active); in [2] it was 7.43 µM (active).

For the compound `OCCN(CCO)c1nc(N2CCCCC2)c2nc(N(CCO)CCO)nc(N3CCCCC3)c2n1`, the Potency in test [1] and in test [2] was 16.6 µM (active) in each case.

Regarding `Clc1ccc(C(c2ccccc2Cl)C(Cl)Cl)cc1` (centres undefined), the Potency in [1] was 18.7 µM (active); in [2], 16.6 µM (active).

As for `CCC1(c2ccccc2)C(=O)NCNC1=O`, the Potency result in [1] and in [2] was “inactive” throughout.

As for `Cc1cc(C(C)(C)C)c(O)c(C)c1CC1=NCCN1`, the Potency entry in [1] and in test [2] was “inactive” each time.

Consider `Cc1ccc(C(=O)Nc2ccc(S(=O)(=O)O)c3cc(S(=O)(=O)O)cc(S(=O)(=O)O)c23)cc1NC(=O)c1cccc(NC(=O)Nc2cccc(C(=O)Nc3cc(C(=O)Nc4ccc(S(=O)(=O)O)c5cc(S(=O)(=O)O)cc(S(=O)(=O)O)c45)ccc3C)c2)c1`, for which the Potency entry in test [2] is “inactive”.

Regarding `Cn1c(=O)c2[nH]cnc2n(C)c1=O`, the Potency result in test [1] and in test [2] was “inactive” in each case.

For `O=c1c(O)c(-c2ccc(O)c(O)c2)oc2cc(O)cc(O)c12`, in test [2], the Potency result was “inactive”. The compound was called inactive in test [3] and in [5]. Besides, the max response in test [4] is -0.891%.

As to `CCOC(=O)c1ncn2c1CN(C)C(=O)c1cc(F)ccc1-2`, the Potency result in test [2] was “inactive”.

For `COc1ccccc1N1CCN(CC(O)COc2cccc3ccccc23)CC1` (centres undefined), the Potency in test [2] is 13.2 µM (active).

Consider `CN(C)CCOC(c1ccccc1)c1ccccc1`, for which the Potency in [2] was 5.9 µM (active).

As for `CC12CC3CC(C)(C1)CC(N)(C3)C2`, in test [2], the Potency was 2.64 µM (active).

On to `CC(COc1ccccc1)N(CCCl)Cc1ccccc1` (centres undefined), for which the Potency result in [1] is “inactive”. The Potency in test [2] is 18.7 µM (active).

Regarding `COc1cc2nc(N3CCN(C(=O)C4COc5ccccc5O4)CC3)nc(N)c2cc1OC` (centres undefined), the Potency was 18.7 µM (active) in [1] and 16.6 µM (active) in [2].

In the case of `O=C(C1CCCCC1)N1CC(=O)N2CCc3ccccc3C2C1` (centres undefined), the Potency result in test [1] and in test [2] was “inactive” in each case.

Regarding `CN(C)c1nc(N(C)C)nc(N(C)C)n1`, in [2], the Potency result is “inactive”.

On to `NC(CO)C(=O)NNCc1ccc(O)c(O)c1O` (centres undefined), for which the Potency in [2] is 23.5 µM (active).

As for `CCCCc1oc2ccccc2c1C(=O)c1cc(I)c(OCCN(CC)CC)c(I)c1`, the Potency in test [2] was 20.9 µM (active).

Consider `Cn1cnc2c1c(=O)[nH]c(=O)n2C`, for which the Potency in test [1] is 9.35 µM (active); in test [2] it was 14.8 µM (active).

`O=C1Cc2cc(CCN3CCN(c4nsc5ccccc45)CC3)c(Cl)cc2N1`: the Potency in test [2] was 23.5 µM (active).

As for `CC(C)NCC(O)COc1ccc(CCOCC2CC2)cc1` (centres undefined), the Potency entry in test [2] was “inactive”.

As to `CS(=O)(=O)Nc1ccc([N+](=O)[O-])cc1Oc1ccccc1`, in test [2], the Potency result is “inactive”.

On to `CC(C)C(=O)Nc1ccc([N+](=O)[O-])c(C(F)(F)F)c1`, for which the Potency entry in [2] is “inactive”.

For `CC(C)(Oc1ccc(C2CC2(Cl)Cl)cc1)C(=O)O` (centres undefined), the Potency entry in test [1] and in test [2] was “inactive” each time.

Regarding `COC(=O)Nc1nc2ccc(C(=O)c3cccs3)cc2[nH]1`, in test [2], the Potency result is “inactive”.

`Fc1ccc([C@@H]2CCNC[C@H]2COc2ccc3c(c2)OCO3)cc1`: the Potency was 23.5 µM (active) in test [1] and 20.9 µM (active) in test [2].

For the compound `CCN1CCCC1CNC(=O)c1cc(S(=O)(=O)CC)c(N)cc1OC` (centres undefined), the Potency result in test [1] and in test [2] was “inactive” throughout.

Turning to `Nc1c2c(nc3ccccc13)CCCC2`, the Potency result in test [1] was “inactive”. In addition, the Potency in test [2] was 16.6 µM (active).

For `Clc1ccc2nsnc2c1NC1=NCCN1`, the Potency result in [1] and in test [2] was “inactive” each time.

Turning to `Cn1c(=O)c2c(ncn2C)n(C)c1=O`, the Potency result in [1] and in [2] was “inactive” in each case. For the same compound, the compound was called inactive in [6], in test [7], in test [8], in [9], in test [3] and in [10]. For the same compound, in [5], the result was inactive. The max response in [4] is 2.12%.

Turning to `CC1COc2c(N3CCN(C)CC3)c(F)cc3c(=O)c(C(=O)O)cn1c23` (centres undefined), in test [2], the Potency entry was “inactive”.

For the compound `CN(C)CCC=C1c2ccccc2C=Cc2ccccc21`, the Potency in test [2] was 3.72 µM (active).

For `CN1CCN(C2=Nc3cc(Cl)ccc3Nc3ccccc32)CC1`, in test [2], the Potency entry was “inactive”.

Take `O=c1c(-c2ccc(O)cc2)coc2cc(O)cc(O)c12`: the Potency entry in test [2] is “inactive”.
